From ChEMBL document CHEMBL4513151, “CO-ADD screening of Institut Català d'Investigació Química (Spain) compounds”
Where “and” joins values, the source holds several entries; their conditions need not be identical. Identical values can stand only once. Entries with a potency or affinity are not part of this list.

How the values were obtained:
Staphylococcus aureus = conditions: Concentration 32 ug.mL-1, ASSAY_TEST Inhibition of Bacterial Growth, detection method Absorption (OD600), MEDIA CAMHB, plate type 384well, NBS, CORNING #3640, time 18 hr
Escherichia coli = conditions: Concentration 32 ug.mL-1, ASSAY_TEST Inhibition of Bacterial Growth, detection method Absorption (OD600), MEDIA CAMHB, plate type 384well, NBS, CORNING #3640, time 18 hr

Row | SMILES | Inhibition (Staphylococcus aureus; 32 ug/mL) | Inhibition (Escherichia coli; 32 ug/mL) | Inhibition (Staphylococcus aureus) [%] | Inhibition (Escherichia coli) [%]
1 | C[C@]12CC[C@@](c3ccccc3)(O1)[C@H]1C=C[C@H](OC(=O)c3ccccc3)[C@H]12 | 15.6% and 15.32% | -5.43% and -1.36% | – | –
2 | C=C1CC2(COC(C)(C)OC2)C[C@@H]1[C@@H](Nc1ccc(Br)cc1)c1ccccc1 | – | – | 25.91 | 2.09
3 | C=C1CC(COCc2ccc(OC)cc2)(COCc2ccc(OC)cc2)C[C@@H]1[C@@H](Nc1ccc(Br)cc1)c1ccccc1 | – | – | -1.38 | -13.28
4 | C=C1CC(COC)(COC)C[C@@H]1[C@@H](Nc1ccc(Br)cc1)c1ccccc1 | – | – | 4.73 | -1.74
